One test has as its system TAB113. Briefly: qHTS profiling for inhibitors of Plasmodium falciparum proliferation (AID 504749). Further: nearly all actives have a fitted effect of over 60% in size. The note with it: P. falciparum in erythrocytes, SYBR Green DNA, 72 h; series mostly up to 28.7 µM. Summed up:
(§1)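 P. falciparum-infected erythrocytes (0.3% parasitemia, 2.5% hematocrit final) were exposed to compounds for 72 h at 37 C in 5% CO2, then lysed with SYBR Green buffer overnight at room temperature; parasite DNA fluorescence was normalized to artemisinin and DMSO controls.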
In general terms: Quantitative high-throughput screening tests each substance at several concentrations.

Another test deals with TAB165. The description is as above. The note with it: P. falciparum in erythrocytes, SYBR Green DNA, 72 h; series mostly up to 28.7 µM. In outline:
as §1

A further test concerns W2. Described as above. The note with it: P. falciparum in erythrocytes, SYBR Green DNA, 72 h; series mostly up to 28.7 µM. Summed up:
as §1

For a further test, the system named is CRL-7250. Briefly: Cytotoxic Profiling of Annotated Libraries Using Quantitative High-Throughput Screening (AID 1296008). Further: nearly all actives have a fitted effect of over 60% in size. On max response: on the % scale 0 is the no-effect control and ±100 the full control effect. The following applies: Five cell lines viability, CellTiter-Glo ATP luminescence, 48-72 h; max response: active compounds read low. Summed up:
(§2)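 Compounds were pin-transferred onto cells and incubated 48 or 72 hr at 37 degree Celsius, 95% humidity. CellTiter-Glo was added, plates sat 10 min at room temperature, then ATP-coupled luminescence was imaged as the viability read-out.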
On the technique in general: In ATP-based viability assays light output follows the ATP content of the culture.

The next test has as its system HEK293. The test is described as above. The following applies: Five cell lines viability, CellTiter-Glo ATP luminescence, 48-72 h; max response: active compounds read low. In outline:
as §2

The subject of test [1] is HaCat. The description is as above. The following applies: Five cell lines viability, CellTiter-Glo ATP luminescence, 48-72 h; max response: active compounds read low. Summed up: as §2
Another test deals with KB-3-1. The description is as above. The note with it: Five cell lines viability, CellTiter-Glo ATP luminescence, 48-72 h; max response: active compounds read low. In outline: as §2
The test system of test [2] is NIH3T3. Described as above. The following applies: Five cell lines viability, CellTiter-Glo ATP luminescence, 48-72 h; max response: active compounds read low. Summed up: as §2
Test [3] relates to HACAT. The test is described as follows: qHTS assay to identify novel small-molecules to repurpose for Merkel cell carcinoma treatment (AID 1296009). Further: nearly all actives have a fitted effect of over 60% in size. The note with it: MCC and control cell lines, CellTiter-Glo viability, 72 h; at 44.8 µM (top of the series) unless noted. In outline:
(§3)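 Cells exposed to NPC (8-point) and MIPE (11-point) compound dilutions for 72 hr at 37 degree celsius; viability read by CellTiter-Glo luminescence, normalized to no-cell and DMSO in-plate controls.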

A further test deals with MCC-13. The description is as above. The following applies: MCC and control cell lines, CellTiter-Glo viability, 72 h; series mostly up to 46 µM. In outline: as §3
In a further test the test system is MCC-26. Described as above. The following applies: MCC and control cell lines, CellTiter-Glo viability, 72 h; series mostly up to 46 µM. In outline:
as §3

The next test concerns MKL-1. Described as above. The following applies: MCC and control cell lines, CellTiter-Glo viability, 72 h; series mostly up to 46 µM. In outline:
as §3

A further test deals with MKL-2. Described as above. The following applies: MCC and control cell lines, CellTiter-Glo viability, 72 h; series mostly up to 46 µM. Summed up: as §3
Another test concerns UISO. The test is described as above. The note with it: MCC and control cell lines, CellTiter-Glo viability, 72 h; series mostly up to 46 µM. Summed up:
as §3

The next test has as its system WaGa. The description is as above. The note with it: MCC and control cell lines, CellTiter-Glo viability, 72 h; series mostly up to 46 µM. In outline:
as §3

The subject of another test is C33A. Briefly: Primary qHTS to identify gynecologic anti-cancer compounds using libraries of approved drugs and bioactive compounds (AID 1345084). Further: nearly all actives have a fitted effect of over 55% in size. The following applies: Gynecologic cancer cell panel viability, ATPlite luminescence, 48 h; series mostly up to 57.5 µM. Summed up:
(§4)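 Measured: luminescence after ATPlite addition (15 min, RT). Exposure: 48 h, 37 C, 5% CO2.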

Another test relates to CASKI. Described as above. The note with it: Gynecologic cancer cell panel viability, ATPlite luminescence, 48 h; series mostly up to 57.5 µM. Summed up: as §4
The subject of the next test is HEK293T. Briefly: qHTS assay to identify novel small-molecules to repurpose for Merkel cell carcinoma treatment (AID 1296009). Further: nearly all actives have a fitted effect of over 60% in size. The following applies: MCC and control cell lines, CellTiter-Glo viability, 72 h; at 44.8 µM (top of the series) unless noted. Summed up:
as §3

Test [4] concerns NIH3T3. The description is as above. The following applies: MCC and control cell lines, CellTiter-Glo viability, 72 h; at 44.8 µM (top of the series) unless noted. Summed up: as §3
The next test has as its system CAOV3. The test is described as follows: Primary qHTS to identify gynecologic anti-cancer compounds using libraries of approved drugs and bioactive compounds (AID 1345084). Further: nearly all actives have a fitted effect of over 55% in size. The following applies: Gynecologic cancer cell panel viability, ATPlite luminescence, 48 h; series mostly up to 57.5 µM. Summed up: as §4

We go through six compounds from PubChem BioAssay (NCATS).

Each structure is given as a SMILES string. Several values for one entry are separate records, joined by “and”; a condition that tells them apart may be missing. Equal entries are not always repeated. Results filed as inconclusive are left out. Values without a mark were called inactive. Activity calls are given as the source filed them. The call rests on the fitted dose curve; in most records, active means well fitted curve in the direction sought with a large enough effect; inconclusive means small, poorly fitted or top-dose-only effect, or another doubt; inactive means no such curve, though single readings can be large; an effect the other way counts as inactive or inconclusive.
Potency means the concentration at half of the fitted maximal effect.

`COc1c2occc2c(OC)c2c(=O)cc(C)oc12`: the Potency entry in the test on TAB113, with TAB165, in the test on W2, in the test with MCC-13, in the test with MCC-26 and in the test on MKL-1 was “inactive” in each case. For the same compound, the Potency entry with MKL-2, with UISO, in the test with WaGa, in the test on C33A and with CASKI was “inactive” in each case. The outcome in the test on CRL-7250, in the test with HaCat [1] and with HACAT [3] was inactive. Besides, the max response in the test with HEK293 was -0.27%; with KB-3-1 it was 9.91%; in the test with NIH3T3 [2] it was -9.5%.
Turning to `O=c1ccc2ccccc2o1`, the Potency result with TAB113, in the test on TAB165, in the test with W2, with MCC-13, in the test on MCC-26 and in the test with MKL-1 was “inactive” each time. The Potency entry with MKL-2, in the test on UISO, with WaGa, with C33A, in the test with CAOV3 and in the test on CASKI was “inactive” in each case. Further, the compound was classed as inactive with CRL-7250, in the test on HEK293, in the test with NIH3T3 [2], with HEK293T and in the test on NIH3T3 [4]. Further, the max response in the test with HaCat [1] is -0.31%; in the test with KB-3-1, -9.75%.
As for `CC(C)n1nc(-c2cc3cc(O)ccc3[nH]2)c2c(N)ncnc21`, the Potency in the test on CRL-7250 was 376 nM (active) and 461 nM (active); in the test with HEK293 it was 1.33 µM (active) and 1.46 µM (active); in the test with HaCat [1], 23.1 µM (active); in the test on KB-3-1, 1.3 µM (active); with NIH3T3 [2] it was 2.37 µM (active) and 1.16 µM (active); in the test on MCC-13, 16.8 µM (active). The Potency was 11.9 µM (active) in the test on MCC-26; 10.6 µM (active) in the test with MKL-1; 8.41 µM (active) in the test with MKL-2; 9.44 µM (active) in the test on UISO; 2.99 µM (active) in the test with WaGa; 0.794 µM (active) with C33A. Also, the Potency with CAOV3 was 1.58 µM (active); in the test with CASKI, 8.91 µM (active) and 15.8 µM (active).
In the case of `CN(C)CCOc1ccccc1Cc1ccccc1`, the Potency with W2 is 0.0536 µM (active). For the same compound, the compound was called inactive in the test on CRL-7250, in the test on HaCat [1] and in the test on HACAT [3]. Moreover, the max response with HEK293 was -12.7%; with KB-3-1 it was -14.6%; with NIH3T3 [2], -2.31%. The Potency entry in the test on MCC-13, in the test with MKL-1, in the test on MKL-2, with UISO, in the test on WaGa and in the test with C33A was “inactive” each time. Besides, the Potency entry with CAOV3 and with CASKI was “inactive” each time.
In the case of `CCOC(=O)COc1ccc2c(C)c(CCN(CC)CC)c(=O)oc2c1Cl`, the Potency result in the test on TAB113, in the test on W2, with MCC-13, in the test with MCC-26, in the test with UISO and in the test with C33A was “inactive” in each case. In addition, in the test on CASKI, the Potency entry is “inactive”. Moreover, the Potency in the test on CRL-7250 is 29.9 µM (active). In addition, the compound was classed as inactive with HEK293 and in the test on HEK293T. In addition, the max response was -12.1% in the test on HaCat [1], 7.91% in the test on KB-3-1 and 1.29% in the test with NIH3T3 [2].
For the compound `Oc1ccc(O)cc1`, the Potency in the test on W2 was 12 µM (active); with MKL-1 it was 5.31 µM (active); in the test with MKL-2, 4.73 µM (active); in the test with WaGa it was 1.88 µM (active). Moreover, the compound was classed as inactive in the test with CRL-7250, in the test with HaCat [1] and in the test on HACAT [3]. For the same compound, the values for the max response with HEK293, with KB-3-1 and with NIH3T3 [2] were -16.2%, -4.96% and -10.8%, respectively. Moreover, the Potency result in the test on MCC-13, in the test with MCC-26, in the test with C33A, in the test with CAOV3 and with CASKI was “inactive” each time.
